Assay results from PubChem BioAssay (EPA / NIEHS).
“And” between values parts separate entries of the source, which are not always exact repeats. Identical values can stand only once. Results filed as inconclusive are left out. Some structures have more than one record in an assay (separate samples or runs), and their calls can disagree. The source made the active and inactive calls. Rule for the calls, unless noted: active = hit-call score of the fitted dose curve at least 0.9, where 1 is the maximum; inactive = score below 0.9.

How the values were obtained:
[1] = read-out: Monokine induced gamma interferon (MIG), CXCL9 (gene 4283); assay: BSK_3C_MIG: BioMAP Diversity Plus: 3C Assay for Monokine induced gamma interferon (MIG) Biomarker Activity (AID 2283021); conditions: primary human endothelial cells (HUVEC); actives raise or lower the signal;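 for AC50: MIG protein level measured by immunoassay in the treated endothelial cultures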
Procedure, shortened: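 After 24 h of treatment, human umbilical vein endothelial cultures (3C system) had their MIG biomarker level determined by ELISA, with DMSO serving as negative control.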

[2] = target: human Vitamin D Receptor (VDR), VDR (gene 7421) (UniProt P11473); assay: ATG_VDR_TRANS: Attagene TRANS-FACTORIAL HepG2 Assay for human Vitamin D Receptor (VDR) (AID 2283022; active = hit-call score of the fitted dose curve at least 0.9, where 1 is the maximum)
Procedure, shortened: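 HepG2 cells were transiently transfected with multiple GAL4-UAS reporter units, so signal reflects exogenous chimeric receptor-Gal4 activity. After 24 h compound exposure, reporter mRNA was measured by RT-PCR, fluorescent labelling and capillary electrophoresis, fitted for gain of signal versus DMSO.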

[3] = BSK_3C_SRB: Viability Assessment in the BioMAP Diversity Plus: 3C Assay (AID 2283023); conditions: primary human endothelial cells (HUVEC);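 note: fitted both ways against DMSO so a hit may be signal rise or drop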
Procedure, shortened: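 Primary human umbilical vein endothelial cells in the 3C system were read 24 h after compound dosing. Total protein was stained with 0.1% sulforhodamine B after 10% TCA fixation and read at 560 nm, with bidirectional fitting against DMSO as baseline.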

[4] = read-out: Matrix Metallopeptidase 1 (MMP1), MMP1 (gene 4312); assay: BSK_BE3C_MMP1: BioMAP Diversity Plus: BE3C Assay for Matrix Metallopeptidase 1 (MMP1) Biomarker Activity (AID 2283024); conditions: primary human bronchial epithelial cells; actives raise or lower the signal
Procedure, shortened: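 Dose cells, wait 24 h, run MMP1 ELISA; cells are human bronchial epithelial primaries. Both increases and decreases relative to DMSO counted.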

[5] = read-out: Pselectin, SELP (gene 6403); assay: BSK_4H_Pselectin: BioMAP Diversity Plus: 4H Assay for Pselectin Biomarker Activity (AID 2283026); conditions: primary human endothelial cells (HUVEC); actives raise or lower the signal
Procedure, shortened: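 Human vascular endothelium from umbilical vein; P-selectin measured by ELISA at 24 h post-dose, with cytotoxicity checked by sulforhodamine B total-protein staining in parallel cultures (0.1% SRB after 10% TCA fixation, read at 560 nm).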

[6] = BSK_BE3C_SRB: Viability Assessment in the BioMAP Diversity Plus: BE3C Assay (AID 2283028); conditions: primary human bronchial epithelial cells;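 for AC50: fitted both ways so AC50 may mark signal gain or loss versus DMSO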
Procedure, shortened: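 Human primary bronchial epithelial cells were exposed to test chemicals for 24 h. Total protein in parallel cultures was then measured by staining with 0.1% sulforhodamine B after 10% TCA fixation, with absorbance read at 560 nm. Activity was fitted bidirectionally against DMSO.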

[7] = read-out: Thrombomodulin, THBD (gene 7056); assay: BSK_3C_Thrombomodulin: BioMAP Diversity Plus: 3C Assay for Thrombomodulin Biomarker Activity (AID 2283029); conditions: primary human endothelial cells (HUVEC); actives raise or lower the signal
Procedure, shortened: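 Thrombomodulin ELISA, human primary HUVEC, 24 h post-dose; data fitted in both directions relative to DMSO.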

[8] = read-out: Vascular endothelial growth factor receptor 2 (Homo sapiens) (UniProt P35968); assay: BSK_4H_VEGFRII: BioMAP Diversity Plus: 4H Assay for Vascular endothelial growth factor receptor 2 (VEGFR2) Biomarker Activity (AID 2283031); conditions: primary human endothelial cells (HUVEC); actives raise or lower the signal;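 for AC50: cell-surface VEGFR2 protein level quantified by ELISA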
Procedure, shortened: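 Primary human umbilical vein endothelial cells in the BioMAP 4H system were dosed with test chemical, and 24 h later VEGFRII was measured by ELISA. Activity was fitted bidirectionally against DMSO as negative control and baseline.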

[9] = read-out: Human Leukocyte Antigen - DR isotype (HLADR), HLA-DRA (gene 3122); assay: BSK_BE3C_HLADR: BioMAP Diversity Plus: BE3C Assay for Human Leukocyte Antigen - DR isotype (HLADR) Biomarker Activity (AID 2283032); conditions: primary human bronchial epithelial cells; actives raise or lower the signal
Procedure, shortened: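 Signal came from an ELISA for HLA-DR in human bronchial epithelial primary cells harvested 24 h after treatment; gain- and loss-of-signal fitting used DMSO controls as reference.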

[10] = read-out: Vascular cell adhesion molecule 1 (VCAM1), VCAM1 (gene 7412); assay: BSK_4H_VCAM1: BioMAP Diversity Plus: 4H Assay for Vascular cell adhesion molecule 1 (VCAM1) Biomarker Activity (AID 2283033); conditions: primary human endothelial cells (HUVEC); actives raise or lower the signal
Procedure, shortened: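 Endpoint derived from bidirectional fitting against DMSO controls of VCAM-1 ELISA signal in umbilical vein endothelial cells sampled at 24 h following treatment.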

[11] = read-out: Interferon-gamma inducible Protein 10 (IP10), CXCL10 (gene 3627); assay: BSK_BE3C_IP10: BioMAP Diversity Plus: BE3C Assay for Interferon-gamma inducible Protein 10 (IP10) Biomarker Activity (AID 2283034); conditions: primary human bronchial epithelial cells; actives raise or lower the signal
Procedure, shortened: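 Using primary human bronchial epithelial cultures, the assay captures IP-10 by ELISA one day (24 h) after exposure. Parallel SRB staining of total protein flags overt cytotoxicity. Fits run bidirectionally relative to DMSO.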

[12] = read-out: Monokine induced gamma interferon (MIG), CXCL9 (gene 4283); assay: BSK_BE3C_MIG: BioMAP Diversity Plus: BE3C Assay for Monokine induced gamma interferon (MIG) Biomarker Activity (AID 2283035); conditions: primary human bronchial epithelial cells; actives raise or lower the signal;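 note: MIG protein measured by ELISA in BE3C cultures after 24 h of dosing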
Procedure, shortened: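 MIG level was determined by ELISA after 24 h chemical treatment of primary human bronchial epithelial cells. Values were fitted bidirectionally with DMSO as the negative control and activity baseline.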

[13] = read-out: urokinase plasminogen activator (uPA), PLAU (gene 5328); assay: BSK_BE3C_uPA: BioMAP Diversity Plus: BE3C Assay for urokinase plasminogen activator (uPA) Biomarker Activity (AID 2283038); conditions: primary human bronchial epithelial cells; actives raise or lower the signal
Procedure, shortened: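 Human primary bronchial epithelial cells were exposed to chemical for 24 h, then uPA levels were measured by ELISA. Responses were fitted bidirectionally against DMSO as negative control and baseline. Parallel SRB staining of total protein gauged overt cytotoxicity.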

[14] = read-out: Urokinase-type plasminogen activator receptor (uPAR), PLAUR (gene 5329); assay: BSK_BE3C_uPAR: BioMAP Diversity Plus: BE3C Assay for Urokinase-type plasminogen activator receptor (uPAR) Biomarker Activity (AID 2283039); conditions: primary human bronchial epithelial cells; actives raise or lower the signal;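 note: cells exposed to compound for one day before measurement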
Procedure, shortened: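 A uPAR ELISA serves as the readout, taken 24 h after treating primary human bronchial epithelial cells. Responses in either direction are fitted against DMSO, which defines baseline activity.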

[15] = read-out: Interleukin-6 (IL6), IL6 (gene 3569); assay: BSK_CASM3C_IL6: BioMAP Diversity Plus: CASM3C Assay for Interleukin-6 (IL6) Biomarker Activity for (AID 2283040); conditions: primary human coronary artery smooth muscle cells; actives raise or lower the signal
[16] = BSK_3C_Vis: BioMAP Diversity Plus: 3C Assay for Morphology Visualization (AID 2283025); conditions: primary human endothelial cells (HUVEC);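 note: fitted both ways so gain or loss versus DMSO counts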
Procedure, shortened: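 Endothelial cells from human umbilical vein were treated with test chemicals for 24 h and inspected by light microscopy for changes in cell conformation.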

[17] = read-out: Transforming growth factor beta 1 (TGFb1), TGFB1 (gene 7040); assay: BSK_BE3C_TGFb1: BioMAP Diversity Plus: BE3C Assay for Transforming growth factor beta 1 (TGFb1) Biomarker Activity (AID 2283036;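 note: TGF-b1 protein level measured by ELISA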); conditions: primary human bronchial epithelial cells; actives raise or lower the signal
Procedure, shortened: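 In this human primary bronchial epithelial system, an ELISA quantified TGF-b1 one day after dosing. Endpoint changes in either direction were fitted relative to DMSO.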

Measured: AC50

Sequence of human Vitamin D Receptor (VDR), VDR (gene 7421) (P11473 whole entry, looked up, the tested form may be a part): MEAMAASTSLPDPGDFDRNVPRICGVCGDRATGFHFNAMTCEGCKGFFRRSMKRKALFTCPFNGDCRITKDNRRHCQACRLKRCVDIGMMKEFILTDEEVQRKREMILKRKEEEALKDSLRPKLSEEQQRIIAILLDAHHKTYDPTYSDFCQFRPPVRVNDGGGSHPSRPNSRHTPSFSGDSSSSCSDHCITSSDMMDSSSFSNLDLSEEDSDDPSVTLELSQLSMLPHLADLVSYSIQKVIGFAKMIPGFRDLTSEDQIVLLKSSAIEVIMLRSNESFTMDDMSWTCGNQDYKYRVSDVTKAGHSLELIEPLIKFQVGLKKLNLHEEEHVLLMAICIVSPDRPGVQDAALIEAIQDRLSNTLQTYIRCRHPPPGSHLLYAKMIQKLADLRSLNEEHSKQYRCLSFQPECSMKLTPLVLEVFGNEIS

CC1(C)CCC[C@]2(C)[C@H]3CCO[C@]3(C)CC[C@@H]12
active: [1] 34.9 µM | [3] 34.9 µM and 39.2 µM | [5] 33.4 µM | [6] 30 µM | [7] 14.6 µM and 17.3 µM | [8] 31.9 µM | [9] 23.9 µM and 28.6 µM | [10] 30.4 µM | [13] 26.2 µM | [15] 31.5 µM and 16.6 µM
inactive: [1] | [2] | [4] | [5] | [6] | [8] | [10] | [11] | [12] | [13] | [14]

O=C(Nc1ccc2c(O)c(N=Nc3ccc(N=Nc4ccc(S(=O)(=O)O)cc4)cc3)c(S(=O)(=O)O)cc2c1)c1ccccc1
inactive: [1] | [2] | [3] | [5] | [7] | [8] | [9] | [10] | [11] | [12] | [13] | [14] | [15]

C=C(C)C(=O)OCCOC1CC2CC1C1C=CCC21 (configuration not stated)
inactive: [2]

CC(C)(C)C1=CC(=O)C(C(C)(C)C)=CC1=O
inactive: [2]

CC(CN=Cc1ccccc1O)N=Cc1ccccc1O (configuration not stated)
active: [15] 8.95 µM
inactive: [1] | [3] | [5] | [7] | [8] | [9] | [10] | [11] | [12] | [13] | [14] | [15]

C=CCOC(=O)CCCCCC
inactive: [2]

CS(C)=O
inactive: [2]

CS(=O)(=O)c1ccc(C2=C(c3ccccc3)C(=O)OC2)cc1
inactive: [1] | [3] | [16] | [5] | [7] | [8] | [9] | [10] | [11] | [12] | [17] | [13] | [14] | [15]

Nc1c(S(=O)(=O)O)cc(Br)c2c1C(=O)c1ccccc1C2=O
inactive: [2]

CCCCCCC(CO)CCCC (configuration not stated)
inactive: [1] | [3] | [5] | [6] | [7] | [8] | [9] | [10] | [11] | [12] | [13] | [14] | [15]

c1ccc(CN(Cc2ccccc2)Cc2ccccc2)cc1
inactive: [2]

CCCCC(CC)C(=O)OC(C)C (configuration not stated)
inactive: [2]

C[C@H](CCC(=O)NCC(=O)O)[C@H]1CC[C@H]2[C@@H]3[C@H](O)C[C@@H]4C[C@H](O)CC[C@]4(C)[C@H]3C[C@H](O)[C@]12C
inactive: [2]
